± gives the standard deviation of the averaged measurements.

For the first experiment, the system named is HEK293FT dCK*-only. Nature of the experiment: relative growth in counter assay (no AraC = 100%, AraC + DMSO = 0%); higher = more growth rescue independent of IKZF1. The note with it: compound concentration: 5 uM; AraC concentration: 0.3 uM; overnight pretreatment + 4 days AraC. In a few lines:
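In 384-well plates, 300 HEK293FT cells per well expressing an engineered kinase construct alone got 5 μM compound 2 h after seeding. After overnight at 37 °C, 0.3 μM nucleoside suicide substrate plus medium was applied for 4 days. Counting of Hoechst 33342-stained nuclei by imaging on day 5 was normalised per plate, with 100% for no-substrate wells and 0% for substrate plus vehicle.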
For the compound `CCO[C@H]1O[C@@H]2O[C@@]3(C)CC[C@H]4[C@H](C)CC[C@@H]([C@H]1C)[C@@]24OO3` [Artemotil], the “relative growth in counter assay” value is -27.3%. Same read-out and setting: to `Clc1ccc(C(OCCN2CCCCC2)c2ccccc2)cc1` (stereo not given) belongs -4.94%.

Regarding `COc1cc2c(c(OC)c1OC)-c1ccc(OC)c(=O)cc1[C@@H](NC(C)=O)CC2`, the “relative growth in counter assay” value is -34.4%. As for `C(=C\c1ccccc1)/CN1CCN(CCOC(c2ccccc2)c2ccccc2)CC1`, the “relative growth in counter assay” value is -4.14%. Take `N=C(Nc1ccccc1)Nc1ccccc1` [diphenylguanidine]: the “relative growth in counter assay” value was -6.47%.

On to `c1ccc2c(c1)Nc1ccccc1S2`, for which the “relative growth in counter assay” value is -0.21%. Consider `c1ccc2c(c1)sc1ccccc12`, for which the “relative growth in counter assay” value was -4.73%. On the same count and under the same terms, the result for `CCOc1ccccc1-n1c(C(C)N2CCN(C(=O)COc3ccc(Cl)cc3)CC2)nc2ccccc2c1=O` (stereo not given) [Erastin] reads -4.63%.

`C[C@]12CC[C@H](O)C[C@H]1CC[C@@H]1[C@@H]2C[C@@H](O)[C@]2(C)[C@@H](C3=CC(=O)OC3)CC[C@]12O` [Digoxigenin]: the “relative growth in counter assay” value was -33.8%. As to `O=[N+]([O-])/C=C/c1ccc2c(c1)OCO2`, the “relative growth in counter assay” value was -33.6%. On to `CCC(C)[C@H]1O[C@]2(C=C[C@@H]1C)C[C@@H]1C[C@@H](C/C=C(\C)[C@@H](OC3C[C@H](OC)C(O[C@H]4C[C@H](OC)[C@@H](O)[C@H](C)O4)[C@H](C)O3)[C@@H](C)/C=C/C=C3\CO[C@@H]4[C@H](O)C(C)=C[C@@H](C(=O)O1)[C@]34O)O2` (stereo not given in full) [ABAMECTIN (avermectin B1a shown)], for which the “relative growth in counter assay” value was -8.1%. Same read-out and setting: the result for `CC[C@@]1(C2O[C@@H](C3O[C@@](O)(CO)[C@H](C)C[C@@H]3C)C[C@@H]2C)CC[C@H]([C@]2(C)CC[C@]3(C[C@H](O)[C@@H](C)[C@@H]([C@@H](C)[C@@H](OC)[C@H](C)C(=O)O)O3)O2)O1` (stereo not given in full) reads -4.55%; that for `CC[C@@H](C(N)=O)N1CCCC1=O`, 2.24%; that for `Clc1ccc(N2CCN(Cc3c[nH]c4ncccc34)CC2)cc1`, 6.88%. Consider `c1ccc2c(c1)Sc1ccccc1N2CC1CN2CCC1CC2` (stereo not given) [levomequitazine], for which the “relative growth in counter assay” value is -5.25%.

As to `CCCCCCC[n+]1ccc(-c2cc[n+](CCCCCCC)cc2)cc1`, the “relative growth in counter assay” value was -12.3%. Same read-out and setting: to `CC(C)[C@]12O[C@H]1[C@@H]1O[C@]13[C@]1(O[C@H]1C[C@H]1C4=C(CC[C@@]13C)C(=O)OC4)[C@@H]2O` [Triptolide] belongs -34%; to `CO[C@@]12C(=COC(N)=O)c3c(O)c(N)c(C)c(O)c3N1C[C@@H]1N[C@@H]12` [Mitomycin C], -25.9%; to `COc1ccc2c(c1)/C(=C/c1cnc[nH]1)C(=O)N2`, -21.6%. Take `O=c1n(Cl)c(=O)n(Cl)c(=O)n1Cl`: the “relative growth in counter assay” value is -2.72%. Still for that read-out and setting: the result for `Fc1ccc(C(OCCN2CCN(C/C=C/c3ccccc3)CC2)c2ccc(F)cc2)cc1` reads 4.29%; that for `COc1cc2c(c(OC)c1OC)-c1ccc(OC)c(=O)cc1[C@@H](NC(C)=O)CC2` [Colchicine], -33.57 ± 0.13%. Still for that read-out and setting: to `C[C@@]1(CO)[C@H](O)CC[C@@]2(C)[C@H]1CC[C@H]1C[C@@H]3C[C@@]12CC[C@]3(O)CO` [Aphidicolin] belongs -34.1%; to `CC[C@@H](C(=O)O)C1CC[C@H](C)C([C@@H](C)[C@H](O)[C@H](C)C(=O)[C@H](CC)C2O[C@]3(C=C[C@@H](O)[C@]4(CC[C@@](C)(C5CC[C@](O)(CC)[C@H](C)O5)O4)O3)[C@H](C)C[C@@H]2C)O1` (stereo not given in full) [Salinomycin (Procoxacin)], -10.3%; to `O=c1[nH]c2ccccc2n1C1CCN(CCCC(c2ccc(F)cc2)c2ccc(F)cc2)CC1`, 3.23%. As to `ClC(C=C3)=C(Cl)C=[C@@]3[C@H]2C1=CC=CC=C1[C@H](NC)C2` [indatraline], the “relative growth in counter assay” value is 0.14%. For `N#Cc1cn([C@@H]2O[C@H](CO)[C@@H](O)[C@H]2O)c2ncnc(N)c12` [toyocamycin], the “relative growth in counter assay” value was -34.2%. The same measure, in the same setting: to `N#Cc1nn(-c2c(Cl)cc(C(F)(F)F)cc2Cl)c(N)c1S(=O)C(F)(F)F` (stereo not given) belongs 7.45%.

In a further experiment the test system is HEK293FT dCK*-IKZF1. Briefly: relative growth recovery (pomalidomide 10 uM = 100%, DMSO = 0%); higher = more growth rescue (IKZF1 fusion degradation). The note with it: compound concentration: 5 uM; AraC concentration: 0.3 uM; overnight pretreatment + 4 days AraC. In a few lines:
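On day 5, whole-well imaging was used to count Hoechst 33342-stained nuclei of HEK293FT cells stably carrying a deoxycytidine kinase–IKZF1 fusion. These cells had received 5 μM compound 2 h after seeding, followed after overnight at 37 °C by a nucleoside suicide substrate at 0.3 μM plus medium for 4 days. Growth recovery was normalised on each plate against a reference degrader and vehicle, which defined 100% and 0%, and values are duplicate means from separate days.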
With `O=C(Nc1ccc(Br)cc1)c1cc(Br)cc(Br)c1O` [tribomsalan], the relative growth recovery was -2.67%. Same read-out and setting: to `C[C@H]1O[C@@H](O[C@H]2[C@@H](O)C[C@H](O[C@H]3[C@@H](O)C[C@H](O[C@H]4CC[C@@]5(C)[C@H](CC[C@@H]6[C@@H]5C[C@@H](O)[C@]5(C)C(c7coc(O)c7)CC[C@]65O)C4)O[C@@H]3C)O[C@@H]2C)C[C@H](O)[C@@H]1O` (stereo not given in full) [Digoxin] belongs -12.6%. `COc1cc2cc(c1Cl)N(C)C(=O)C[C@H](OC(=O)C(C)C)[C@]1(C)O[C@H]1[C@H](C)[C@@H]1C[C@@](O)(NC(=O)O1)[C@H](OC)/C=C/C=C(\C)C2` [Ansamitocin P-3]: the relative growth recovery is -12.4%.

In the case of `O=c1[nH]c2ccccc2n1CCCN1CCC(n2c(=O)[nH]c3cc(Cl)ccc32)CC1`, the relative growth recovery worked out at 2.7%. Turning to `C[C@]12CCC3C(CC[C@]4(O)C[C@@H](O)CC[C@]34C=O)[C@@]1(O)CCC2C1=CC(=O)OC1` (stereo not given in full) [Strophantidin], the relative growth recovery is -11.4%. For the compound `O=C1/C(=C/c2ccccc2)C[C@@]2(O)C3Cc4ccc(O)c5c4[C@@]2(CCN3CC2CC2)[C@H]1O5`, the relative growth recovery is -12.6%. Consider `Oc1cc(Cl)ccc1Oc1ccc(Cl)cc1Cl`, for which the relative growth recovery is -0.94%. As to `CO[C@H]1[C@H](O)[C@H](O[C@H]2CC[C@@]3(C=O)[C@H](CC[C@@H]4[C@@H]3CC[C@]3(C)[C@@H](C5=CC(=O)OC5)CC[C@]43O)C2)O[C@@H](C)[C@@H]1O` [Peruvoside], the relative growth recovery is -12.7%. On the same count and under the same terms, to `O=[N+]([O-])c1ccc(Cl)c([N+](=O)[O-])c1` [2,4-dinitrochlorobenzene] belongs -12.8%. The same measure, in the same setting: the result for `CCO[C@H]1O[C@@H]2O[C@@]3(C)CC[C@H]4[C@H](C)CC[C@@H]([C@H]1C)[C@@]24OO3` [Artemotil] reads -5.64%; that for `Clc1ccc(C(OCCN2CCCCC2)c2ccccc2)cc1` (stereo not given), -0.525%; that for `COc1cc2c(c(OC)c1OC)-c1ccc(OC)c(=O)cc1[C@@H](NC(C)=O)CC2`, -11.6%.

Take `C(=C\c1ccccc1)/CN1CCN(CCOC(c2ccccc2)c2ccccc2)CC1`: the relative growth recovery was found to be 0.86%.

Consider `N=C(Nc1ccccc1)Nc1ccccc1` [diphenylguanidine], for which the relative growth recovery was -1.17%. In the case of `c1ccc2c(c1)Nc1ccccc1S2`, the relative growth recovery stood at 0.68%. Still for that read-out and setting: to `c1ccc2c(c1)sc1ccccc12` belongs 1.72%; to `CCOc1ccccc1-n1c(C(C)N2CCN(C(=O)COc3ccc(Cl)cc3)CC2)nc2ccccc2c1=O` (stereo not given) [Erastin], -1.44%; to `C[C@]12CC[C@H](O)C[C@H]1CC[C@@H]1[C@@H]2C[C@@H](O)[C@]2(C)[C@@H](C3=CC(=O)OC3)CC[C@]12O` [Digoxigenin], -10.9%. With `O=[N+]([O-])/C=C/c1ccc2c(c1)OCO2`, the relative growth recovery was -13.1%. The same measure, in the same setting: to `CCC(C)[C@H]1O[C@]2(C=C[C@@H]1C)C[C@@H]1C[C@@H](C/C=C(\C)[C@@H](OC3C[C@H](OC)C(O[C@H]4C[C@H](OC)[C@@H](O)[C@H](C)O4)[C@H](C)O3)[C@@H](C)/C=C/C=C3\CO[C@@H]4[C@H](O)C(C)=C[C@@H](C(=O)O1)[C@]34O)O2` (stereo not given in full) [ABAMECTIN (avermectin B1a shown)] belongs -3.08%.

Turning to `CC[C@@]1(C2O[C@@H](C3O[C@@](O)(CO)[C@H](C)C[C@@H]3C)C[C@@H]2C)CC[C@H]([C@]2(C)CC[C@]3(C[C@H](O)[C@@H](C)[C@@H]([C@@H](C)[C@@H](OC)[C@H](C)C(=O)O)O3)O2)O1` (stereo not given in full), the relative growth recovery was -0.68%.

`CC[C@@H](C(N)=O)N1CCCC1=O`: the relative growth recovery worked out at 0.38%. In the case of `Clc1ccc(N2CCN(Cc3c[nH]c4ncccc34)CC2)cc1`, the relative growth recovery came out at 2.15%. On the same count and under the same terms, to `c1ccc2c(c1)Sc1ccccc1N2CC1CN2CCC1CC2` (stereo not given) [levomequitazine] belongs 0.35%; to `CCCCCCC[n+]1ccc(-c2cc[n+](CCCCCCC)cc2)cc1`, -3.88%.

Consider `CC(C)[C@]12O[C@H]1[C@@H]1O[C@]13[C@]1(O[C@H]1C[C@H]1C4=C(CC[C@@]13C)C(=O)OC4)[C@@H]2O` [Triptolide], for which the relative growth recovery was -12.8%. Take `CO[C@@]12C(=COC(N)=O)c3c(O)c(N)c(C)c(O)c3N1C[C@@H]1N[C@@H]12` [Mitomycin C]: the relative growth recovery was -6.43%. As to `COc1ccc2c(c1)/C(=C/c1cnc[nH]1)C(=O)N2`, the relative growth recovery is -7.43%. Same read-out and setting: the result for `O=c1n(Cl)c(=O)n(Cl)c(=O)n1Cl` reads -1.44%; that for `Fc1ccc(C(OCCN2CCN(C/C=C/c3ccccc3)CC2)c2ccc(F)cc2)cc1`, 8.18%. The same measure, in the same setting: to `COc1cc2c(c(OC)c1OC)-c1ccc(OC)c(=O)cc1[C@@H](NC(C)=O)CC2` [Colchicine] belongs -12.2 ± 0.36%. The same measure, in the same setting: to `C[C@@]1(CO)[C@H](O)CC[C@@]2(C)[C@H]1CC[C@H]1C[C@@H]3C[C@@]12CC[C@]3(O)CO` [Aphidicolin] belongs -12.3%; to `CC[C@@H](C(=O)O)C1CC[C@H](C)C([C@@H](C)[C@H](O)[C@H](C)C(=O)[C@H](CC)C2O[C@]3(C=C[C@@H](O)[C@]4(CC[C@@](C)(C5CC[C@](O)(CC)[C@H](C)O5)O4)O3)[C@H](C)C[C@@H]2C)O1` (stereo not given in full) [Salinomycin (Procoxacin)], -1.1%; to `O=c1[nH]c2ccccc2n1C1CCN(CCCC(c2ccc(F)cc2)c2ccc(F)cc2)CC1`, 5.47%. `ClC(C=C3)=C(Cl)C=[C@@]3[C@H]2C1=CC=CC=C1[C@H](NC)C2` [indatraline]: the relative growth recovery is -3.33%. With `N#Cc1cn([C@@H]2O[C@H](CO)[C@@H](O)[C@H]2O)c2ncnc(N)c12` [toyocamycin], the relative growth recovery was -12.9%. Consider `N#Cc1nn(-c2c(Cl)cc(C(F)(F)F)cc2Cl)c(N)c1S(=O)C(F)(F)F` (stereo not given), for which the relative growth recovery was -1.52%.

The values above are taken from the supplement of paper PMC12340641.
